# Measurements from the supplement of paper PMC8728848.
# This excerpt belongs to a sample that is enriched for the strongest signals.
# What was measured:
# Assay in all cases: glycan array binding signal (z-score within array); higher = stronger binding
# [1] = test system: Gal(b1-4)GlcNAc(b1-3)Gal(b1-4)Glc; conditions: glycan notation: IUPAC condensed, linker removed
# In short: (§1)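 Glycan array binding is given as a within-array Z-score, which can be read as non-binding when negative. The arrays, 3228 of them, came from the Consortium for Functional Glycomics database and were retained only where the protein sequence was available. Z-scores were averaged across arrays of the same protein sequence at different concentrations or buffers and across linkers.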
# [2] = test system: Gal(b1-4)GlcNAc(b1-3)Gal(b1-4)[Fuc(a1-3)]GlcNAc(b1-3)Gal(b1-4)[Fuc(a1-3)]GlcNAc; conditions: glycan notation: IUPAC condensed, linker removed
# In short: as §1
# [3] = test system: Gal(b1-4)GlcNAc(b1-3)Gal(b1-4)GlcNAc; conditions: glycan notation: IUPAC condensed, linker removed
# In short: as §1
# [4] = test system: Gal(b1-4)GlcNAc(b1-3)[Gal(b1-4)GlcNAc(b1-6)]Gal(b1-4)GlcNAc; conditions: glycan notation: IUPAC condensed, linker removed
# In short: as §1
# [5] = test system: Gal(b1-4)GlcNAc(b1-3)[GlcNAc(b1-6)]Gal(b1-4)GlcNAc; conditions: glycan notation: IUPAC condensed, linker removed
# In short: as §1
# [6] = test system: Gal(b1-4)GlcNAc(b1-6)Gal(b1-4)GlcNAc; conditions: glycan notation: IUPAC condensed, linker removed
# In short: as §1
# [7] = test system: Gal(b1-4)GlcNAc(b1-3)GalNAc; conditions: glycan notation: IUPAC condensed, linker removed
# In short: as §1
# [8] = test system: Gal(b1-4)GlcNAc(b1-3)Gal(b1-4)GlcNAc(b1-3)[Gal(b1-4)GlcNAc(b1-3)Gal(b1-4)GlcNAc(b1-6)]GalNAc; conditions: glycan notation: IUPAC condensed, linker removed
# In short: as §1
# [9] = test system: Gal(b1-4)GlcNAc(b1-3)Gal(b1-4)GlcNAc(b1-3)Gal(b1-4)GlcNAc(b1-3)Gal(b1-4)GlcNAc(b1-2)Man(a1-3)[Gal(b1-4)GlcNAc(b1-3)Gal(b1-4)GlcNAc(b1-3)Gal(b1-4)GlcNAc(b1-3)Gal(b1-4)GlcNAc(b1-2)Man(a1-6)]Man(b1-4)GlcNAc(b1-4)[Fuc(a1-6)]GlcNAc; conditions: glycan notation: IUPAC condensed, linker removed; mutation: R125K
# In short: as §1
# [10] = test system: Gal(b1-4)GlcNAc(b1-3)Gal(b1-4)GlcNAc(b1-3)Gal(b1-4)GlcNAc(b1-3)Gal(b1-4)GlcNAc(b1-3)Gal(b1-4)GlcNAc(b1-2)Man(a1-3)[Gal(b1-4)GlcNAc(b1-3)Gal(b1-4)GlcNAc(b1-3)Gal(b1-4)GlcNAc(b1-3)Gal(b1-4)GlcNAc(b1-3)Gal(b1-4)GlcNAc(b1-2)Man(a1-6)]Man(b1-4)GlcNAc(b1-4)GlcNAc; conditions: glycan notation: IUPAC condensed, linker removed
# In short: as §1
# Chain of CHI3L1 (Homo sapiens), P36222 (P36222 whole entry): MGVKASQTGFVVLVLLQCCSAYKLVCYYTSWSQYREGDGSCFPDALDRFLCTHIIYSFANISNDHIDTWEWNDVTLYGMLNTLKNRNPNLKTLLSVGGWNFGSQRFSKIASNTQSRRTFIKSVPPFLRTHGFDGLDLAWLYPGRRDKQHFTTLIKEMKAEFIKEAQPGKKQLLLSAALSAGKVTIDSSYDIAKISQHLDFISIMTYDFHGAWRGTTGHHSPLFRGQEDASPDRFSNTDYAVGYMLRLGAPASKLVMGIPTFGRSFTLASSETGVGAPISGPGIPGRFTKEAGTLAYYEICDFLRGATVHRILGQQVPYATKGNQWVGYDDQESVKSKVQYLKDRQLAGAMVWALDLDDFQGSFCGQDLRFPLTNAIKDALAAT
# Chain of PILRa (Mus musculus), Q2YSF3 (Q2YSF3 entry or part of it): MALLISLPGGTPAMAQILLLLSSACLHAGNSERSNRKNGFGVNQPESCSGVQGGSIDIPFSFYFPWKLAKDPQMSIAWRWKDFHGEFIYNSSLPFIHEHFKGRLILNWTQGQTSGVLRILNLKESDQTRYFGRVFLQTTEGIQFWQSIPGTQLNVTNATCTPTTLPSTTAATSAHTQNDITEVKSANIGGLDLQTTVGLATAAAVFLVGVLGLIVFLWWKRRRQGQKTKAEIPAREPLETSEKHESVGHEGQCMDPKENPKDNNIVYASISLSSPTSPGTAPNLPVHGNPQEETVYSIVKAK
# Chain of Neurocan (Homo sapiens), O14594 (O14594 other isoform, or with tags, fused parts or gaps): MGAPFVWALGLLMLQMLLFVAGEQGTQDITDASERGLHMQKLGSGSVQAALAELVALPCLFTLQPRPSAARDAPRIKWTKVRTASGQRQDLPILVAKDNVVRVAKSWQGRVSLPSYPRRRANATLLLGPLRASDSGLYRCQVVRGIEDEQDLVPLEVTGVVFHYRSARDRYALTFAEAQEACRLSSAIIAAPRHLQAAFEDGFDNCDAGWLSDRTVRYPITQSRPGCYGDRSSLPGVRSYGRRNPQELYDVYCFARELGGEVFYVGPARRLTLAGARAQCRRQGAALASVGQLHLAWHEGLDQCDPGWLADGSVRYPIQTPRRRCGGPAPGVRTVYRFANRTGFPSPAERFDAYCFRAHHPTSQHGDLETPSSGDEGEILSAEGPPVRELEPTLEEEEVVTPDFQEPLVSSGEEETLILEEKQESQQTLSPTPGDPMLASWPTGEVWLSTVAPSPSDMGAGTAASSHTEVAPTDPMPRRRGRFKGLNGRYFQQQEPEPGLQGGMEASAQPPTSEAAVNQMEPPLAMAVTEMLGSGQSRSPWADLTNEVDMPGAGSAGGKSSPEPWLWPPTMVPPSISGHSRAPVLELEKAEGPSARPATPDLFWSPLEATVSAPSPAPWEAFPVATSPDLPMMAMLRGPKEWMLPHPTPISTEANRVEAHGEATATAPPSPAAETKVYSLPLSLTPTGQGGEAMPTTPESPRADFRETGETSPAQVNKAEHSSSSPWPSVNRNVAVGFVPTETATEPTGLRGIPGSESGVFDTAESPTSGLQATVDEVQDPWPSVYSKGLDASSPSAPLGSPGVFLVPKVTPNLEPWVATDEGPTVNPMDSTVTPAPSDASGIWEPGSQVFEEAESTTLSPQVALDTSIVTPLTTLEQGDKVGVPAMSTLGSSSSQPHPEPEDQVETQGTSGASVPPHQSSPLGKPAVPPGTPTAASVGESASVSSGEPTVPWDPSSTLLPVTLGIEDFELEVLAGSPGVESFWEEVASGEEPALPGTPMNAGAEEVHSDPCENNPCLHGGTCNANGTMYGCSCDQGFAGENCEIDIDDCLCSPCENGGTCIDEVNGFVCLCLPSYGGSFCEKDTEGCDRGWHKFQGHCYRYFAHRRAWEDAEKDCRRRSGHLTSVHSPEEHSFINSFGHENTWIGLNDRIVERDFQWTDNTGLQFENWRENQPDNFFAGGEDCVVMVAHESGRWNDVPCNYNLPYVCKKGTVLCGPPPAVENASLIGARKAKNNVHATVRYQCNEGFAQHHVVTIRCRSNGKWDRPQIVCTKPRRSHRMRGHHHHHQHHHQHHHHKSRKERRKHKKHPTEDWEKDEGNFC
# Chain of 6RG (Lolium perenne) (chain, as listed by the source): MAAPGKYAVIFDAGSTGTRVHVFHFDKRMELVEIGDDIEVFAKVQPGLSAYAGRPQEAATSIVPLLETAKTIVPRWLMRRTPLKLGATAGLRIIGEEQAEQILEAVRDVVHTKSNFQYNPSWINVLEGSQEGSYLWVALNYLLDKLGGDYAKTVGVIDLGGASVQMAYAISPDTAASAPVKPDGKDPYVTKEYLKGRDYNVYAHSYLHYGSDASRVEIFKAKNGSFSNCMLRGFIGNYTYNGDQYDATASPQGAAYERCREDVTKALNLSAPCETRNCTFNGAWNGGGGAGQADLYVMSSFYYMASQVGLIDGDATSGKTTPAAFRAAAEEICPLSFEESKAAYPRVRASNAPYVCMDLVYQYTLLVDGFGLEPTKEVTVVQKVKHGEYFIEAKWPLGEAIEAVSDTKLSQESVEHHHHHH
# Chain of Aggrecan (Rattus norvegicus), NP_071526 (chain, as listed by the source): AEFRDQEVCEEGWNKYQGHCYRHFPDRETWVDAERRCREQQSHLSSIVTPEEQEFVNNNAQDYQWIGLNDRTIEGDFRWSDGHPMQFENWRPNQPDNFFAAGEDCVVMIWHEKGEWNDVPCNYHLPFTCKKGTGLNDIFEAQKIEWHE
# Chain of Regenerating Gene IV (Homo sapiens), Q9BYZ8 (Q9BYZ8 whole entry, looked up): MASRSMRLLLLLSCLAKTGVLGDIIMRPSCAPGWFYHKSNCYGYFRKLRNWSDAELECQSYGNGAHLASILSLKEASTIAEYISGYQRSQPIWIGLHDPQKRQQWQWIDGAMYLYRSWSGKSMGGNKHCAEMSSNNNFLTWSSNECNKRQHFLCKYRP
# Chain of PILRb (Mus musculus), Q2YSF2 (Q2YSF2 entry or part of it): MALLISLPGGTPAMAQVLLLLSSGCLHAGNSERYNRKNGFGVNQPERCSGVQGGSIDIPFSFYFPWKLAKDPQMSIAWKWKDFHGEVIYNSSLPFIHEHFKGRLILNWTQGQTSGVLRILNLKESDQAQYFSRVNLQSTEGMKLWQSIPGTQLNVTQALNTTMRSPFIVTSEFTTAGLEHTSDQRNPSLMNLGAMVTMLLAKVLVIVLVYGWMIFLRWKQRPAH
# Chain of Avaren (Actinomycete K97) (chain, as listed by the source): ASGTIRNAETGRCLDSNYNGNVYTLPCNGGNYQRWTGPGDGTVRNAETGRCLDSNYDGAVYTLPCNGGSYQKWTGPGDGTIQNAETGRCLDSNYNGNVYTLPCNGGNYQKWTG
# Chain of wLAT-1A (Homo sapiens), Q01650 (Q01650 whole entry): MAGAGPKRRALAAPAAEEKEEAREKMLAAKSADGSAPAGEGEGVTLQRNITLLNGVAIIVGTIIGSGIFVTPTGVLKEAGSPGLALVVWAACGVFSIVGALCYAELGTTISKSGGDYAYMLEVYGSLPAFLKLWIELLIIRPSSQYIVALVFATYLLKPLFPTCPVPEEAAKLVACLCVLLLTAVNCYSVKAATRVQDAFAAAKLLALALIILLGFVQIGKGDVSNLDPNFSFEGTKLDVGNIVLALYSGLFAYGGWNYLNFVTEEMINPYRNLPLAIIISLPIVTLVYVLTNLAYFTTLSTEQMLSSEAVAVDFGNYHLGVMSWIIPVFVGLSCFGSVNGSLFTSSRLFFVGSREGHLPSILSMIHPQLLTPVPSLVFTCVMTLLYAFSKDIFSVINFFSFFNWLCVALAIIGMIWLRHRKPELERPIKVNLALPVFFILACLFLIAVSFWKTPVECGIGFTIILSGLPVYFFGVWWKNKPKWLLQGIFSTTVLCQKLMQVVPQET
substance,measurement,setting,value
"Neurocan (Homo sapiens), O14594",glycan array binding signal (z-score),[1],-0.263
same,glycan array binding signal (z-score),[2],-0.779
"wLAT-1A (Homo sapiens), Q01650",glycan array binding signal (z-score),[3],-0.343
"Aggrecan (Rattus norvegicus), NP_071526",glycan array binding signal (z-score),[4],-0.184
"PILRa (Mus musculus), Q2YSF3",glycan array binding signal (z-score),[5],-0.283
same,glycan array binding signal (z-score),[6],-0.231
"Regenerating Gene IV (Homo sapiens), Q9BYZ8",glycan array binding signal (z-score),[7],1.48
Avaren (Actinomycete K97),glycan array binding signal (z-score),[8],-0.016
"CHI3L1 (Homo sapiens), P36222",glycan array binding signal (z-score),[1],-0.106
same,glycan array binding signal (z-score),[6],-0.141
"PILRb (Mus musculus), Q2YSF2",glycan array binding signal (z-score),[4],-0.023
6RG (Lolium perenne),glycan array binding signal (z-score),[2],-0.329
"Siglec-8 (Homo sapiens), Q9NYZ4",glycan array binding signal (z-score),[9],0.321
same,glycan array binding signal (z-score),[10],0.483
same,glycan array binding signal (z-score),[8],0.455
same,glycan array binding signal (z-score),[1],-0.209
same,glycan array binding signal (z-score),[5]; mutation: R125K,-0.502
